# Test results taken from PMC5540273 (PLoS ONE, 2017).
# Test system: PIK3CG
# Details: concentration: 1 μM,replicates: in singlicate; n = 1
# 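Further: KINOMEscan kinase panel screen.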
row,Compound,%Inh [%]
1,OCCn1cc(-c2cnc3nnn(Cc4ccc5ncccc5c4)c3n2)cn1,0
2,COc1cc2ncn(-c3cc(OCC4CCCCC4)c(C(N)=O)s3)c2cc1OC [GSK204559],5
3,CCn1c(-c2nonc2N)nc2cncc(Br)c21 [SB-738004],11
4,CC(=O)c1c(-c2ccncc2)[nH]c(-c2ccncc2)c1C [GW493036],0
5,CCOC(=O)N1CCC(n2cnc(-c3ccc(F)cc3)c2-c2ccnc(N)n2)CC1 [SB-219952],64
6,O=C(NOCC1CC1)c1cc(Br)c(F)c(F)c1Nc1ccc(I)cc1Cl,0
7,CCn1c(-c2nonc2N)nc2cncc(CNC3CCNCC3)c21.Cl [SB-747651],0
8,Cc1nnc(-c2ccc3occ(-c4ccc(S(C)=O)cc4)c3n2)o1 (stereo not shown),0
9,CCCC(=O)Nc1n[nH]c2ncccc12 [SB-601436],7
10,O=C(Nc1cccc(Oc2ccc3nccn3n2)c1)Nc1cccc(C(F)(F)F)c1,18
11,C[C@@H]1CCN(C(=O)N2CCCC2)C[C@@H]1N(C)c1ncnc2[nH]ccc12,14
12,c1ccc(Oc2ccc(Nc3ccnc4ccc(-c5ccccn5)cc34)cc2)cc1 [GW407034],0
13,O=c1[nH]cc(-c2ccc(O)cc2)c2sc(-c3ccncc3)cc12 [GSK1033723],7
14,CS(=O)(=O)Nc1ccc(-c2ccnc3[nH]ccc23)cc1 [GSK993273],7
15,Cc1n[nH]c2cc(Nc3ccnc(Nc4cccc(CN5CCOCC5)c4)n3)ccc12 [GW682569],6
16,O=C(Nc1ccc(Oc2ccc3nc(NC(=O)C4CC4)cn3n2)c(F)c1)c1cccn(-c2ccccc2)c1=O,0
17,C[C@@H]1CNc2c(sc3ccc4nc(-c5ccc(O)cc5)ccc4c23)C(=O)N1,11
18,C[C@@H]1CNc2c(sc3ccc4nc(-c5ccncc5)ccc4c23)C(=O)N1,0
19,Cn1cc(-c2cccc3c(N)c(C(N)=O)nnc23)cn1,18
20,C[C@@H](Oc1cc(-n2cnc3cc(-c4cnn(C)c4)ccc32)sc1C(N)=O)c1ccccc1Cl [GSK580432],24
21,COC(=O)c1cccc(NC(=O)NC2CCN(c3ccnc(Nc4cc(OC)c(OC)c(OC)c4)n3)C2)c1 (stereo not shown) [GSK1379767],21
22,CN1CCN(CCCNc2nccc(-c3c(-c4ccc(F)cc4)nn4cc(C(N)=O)ccc34)n2)CC1 [GW622475],0
23,NC(=O)c1ccc(-c2cc3ncnc(SCC(=O)O)c3s2)cc1,0
24,C[C@@H](Oc1cc(-n2cnc3ccc(-c4ccncc4)cc32)sc1C(N)=O)c1ccccc1Cl [GSK483724],97.7
25,CCNCC(Cc1ccccc1)NC(=O)c1cc(Br)c(-c2ccnc3[nH]ccc23)s1.Cl.Cl (stereo not shown) [GSK1383280],0
